The record followed here is PubChem BioAssay (NCATS).

Test [1] concerns the target Cytochrome P450 3A4 (Homo sapiens) (UniProt P08684). The test is described as follows: qHTS Assay for Inhibitors and Substrates of Cytochrome P450 3A4 (AID 884). Further: nearly all actives have a fitted effect of over 50% in size. Further: potency means the concentration at half of the fitted maximal effect. The method in brief:
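Luminescent readout of luciferin produced by CYP3A4 (20 nM) dealkylation of Luciferin-PPXE, 25 uM (its KM). NADPH-driven reaction ran 60 min at RT after 10 min compound preincubation; data scaled to 57 uM ketoconazole as 100% inhibition.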

For test [2] the target is unchanged. The test is described as follows: qHTS Assay for Activators of Cytochrome P450 3A4 (AID 885). Further: nearly all actives have a fitted effect of over 65% in size. The method in brief:
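Using 20nM recombinant human CYP3A4 in potassium phosphate (200mM), substrate Luciferin-PPXE at 25uM, luminescent luciferin detection followed a 60-min RT NADPH reaction; data scaled to 57 uM ketoconazole.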
A general note: In qHTS, concentration-response curves come from the screen itself.

Test [3] has as its system Zika virus NS2B-NS3 protease. Description: Primary screen GU AMC qHTS for Zika virus inhibitors (AID 1347154).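 Further: 0% = no-inhibitor control and -100% = no-enzyme control; nearly all actives have a fitted effect of over 70% in size.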 The method in brief: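 Unlinked Zika NS2B hydrophilic domain/NS3 protease domain noncovalent complex (25 nM final) in 10 mM Tris-HCl pH 8.0, 0.01% Tween 20, with AMC peptide substrate. Fluorescence (ex 340, em 450 nm) change over 15 min, room temperature; percent inhibition fitted to 4-parameter Hill equation.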

Test [4] can be described thus: Cell Viability qHTS for small molecule stabilizers of the endoplasmic reticulum resident proteome (AID 1508629).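 Further: compound exposure about 46 h in total before the viability read.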 Further: potency means the concentration at half of the fitted maximal effect. The note with it: cell viability counter-screen, 100 nM thapsigargin for final 4 h.
Test [5] in a line: AP1 Signaling Pathway (AID 357; active means well fitted curve in either direction with a large enough effect, not every such curve was filed as active; further: on the % scale 0 is the no-effect control and ±100 the full control effect). The note with it: ME-180 AP-1-bla reporter, EGF-induced, beta-lactamase ratio, 5 h; at 38 µM (top of the series). The method in brief: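 Cells are seeded overnight, exposed to compound titrations and an EC50 level of EGF for 5 hours at 37 °C, then loaded with CCF4 dye for 2.5 hours. Beta-lactamase activity under the AP-1 element is read as a blue/green ratio.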

Test [6] can be described thus: NFAT Signaling Pathway (AID 444; active means well fitted curve in either direction with a large enough effect, not every such curve was filed as active;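 further: carbachol stimulus at about its EC50 of 1 µM final; on the % scale 0 is the no-effect control and ±100 the full control effect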). The note with it: Jurkat NFAT-bla M1, carbachol, beta-lactamase ratio, 5 h; at 38 µM (top of the series). The method in brief: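 Jurkat cells carrying an NFAT-driven β-lactamase reporter and co-transfected muscarinic M1 receptor were treated with compound plus carbachol (1 uM final, an EC50 level) for 5 h at 37 °C. CCF4 loading followed for 1 h at RT; 460/530 nm ratio gave %activity.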

Test [7] concerns the target Glucocorticoid receptor (Homo sapiens) (UniProt P04150). The test is described as follows: GR-GFP Redistribution (AID 450;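 active means compounds whose dose series gives a full or clear partial fitted curve of increased nuclear translocation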; further: potency means the concentration at half of the fitted maximal effect). As to conditions: U2OS GR-GFP nuclear translocation, laser cytometry, 2 h.
For test [8] the target is unchanged. The test is described as follows: GR-EFC Redistribution (AID 451; calls by dose curve; further: potency means the concentration at half of the fitted maximal effect). The note with it: CHO-K1 GR-EFC translocation, beta-gal luminescence, 2 h. Put shortly: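 CHO-K1 cells stably expressing nuclear-localized β-gal enzyme acceptor and GR fused C-terminally to the enzyme donor fragment; ligand-driven nuclear translocation restores β-gal by complementation. Compounds titrated up to 46 uM final, 2 h at 37 °C; luminescence read.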

The target of test [9] is Mitogen-activated protein kinase 10 (Mus musculus) (UniProt Q61831). The test is described as follows: JNK3 AlphaScreen Assay (AID 530; active means well fitted curve in either direction with a large enough effect, not every such curve was filed as active;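 further: kinase came from lysate of stimulated human HepG2 cells; signal reports phosphorylation of biotinylated GST-cJun 1-79 at Ser73 with 10 µM ATP; on the % scale 0 is the no-effect control and ±100 the full control effect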). The method in brief:
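Biotinylated GST-cJun(1-79) served as substrate for JNK3 in HepG2 lysates stimulated with IL-1beta and TNF-alpha. ATP was 10 uM final, pH 7.6. Ser73 phosphorylation was quantified by AlphaScreen (680 nm excitation).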
For orientation: In Alpha technology, singlet oxygen from a donor bead excites a nearby acceptor bead.

Test [10] deals with 3',5'-cyclic-AMP phosphodiesterase 4B (Homo sapiens) (UniProt Q07343). Description: qHTS Assay for Inhibitors of PDE-IV (AID 607; active means well fitted activation curve with a large enough effect in the main read-out, with a control signal flat, not every such curve was filed as active; further: % of control where 0% means no effect). The method in brief:
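Live HEK293 cells with a modified cyclic nucleotide-gated (CNG) channel report intracellular cAMP via membrane-potential dye fluorescence (ex 535/em 590 nm). Endogenous PDE-IV was targeted. Compounds were tested at up to 22.9 uM final; RO 20-1724 100 uM served as control.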

Test [11] addresses Cytochrome P450 2D6 (Homo sapiens) (UniProt P10635). The test is described as follows: qHTS Assay for Inhibitors and Substrates of Cytochrome P450 2D6 (AID 891). Further: potency means the concentration at half of the fitted maximal effect; nearly all actives have a fitted effect of over 60% in size. Put shortly: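 Luminescent read-out of luciferin formed by 5 nM human CYP2D6 demethylating 30 uM Luciferin-ME EGE (Km level) over 60 min at room temperature after NADPH regeneration addition. Data normalized to full inhibition by 1.43 uM quinidine.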

The nature of test [12]: qHTS Assay for Identification of Small Molecule Agonists for Thrombopoietin (TPO) Signaling Pathway (AID 917). Further: on the % scale 0 is the no-effect control and ±100 the full control effect. Put shortly: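 Stimulation at the TPO EC50 (26 pM final) was used to detect activators. Ba/F3 mouse cells bearing human TPO receptor and a luciferase reporter under the Glycoprotein IIb promoter were exposed to compounds for 24 hrs at 37 C.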
Test [13] addresses Muscarinic acetylcholine receptor M1 (Rattus norvegicus) (UniProt P08482). Description: qHTS Assay for Antagonists of Acetylcholine Muscarinic M1 Receptor: Kinetic Measurement of Intracellular Calcium Response (AID 943).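 Further: Fluo-4 calcium signal as peak divided by basal fluorescence over 4 min; nearly all actives have a fitted effect of over 75% in size.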 The method in brief:
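Quantitative HTS in CHO-M1 (rat receptor) cells: 10 min compound exposure ahead of 100 nM carbachol, Fluo-4 fluorescence followed 4 min, value expressed as peak-to-basal ratio.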

Test [14] shares this target. The test is described as follows: qHTS Assay for Antagonists of Acetylcholine Muscarinic M1 Receptor: Measurement of IP-One Response (AID 944). Further: nearly all actives have a fitted effect of over 75% in size. Put shortly:
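Antagonism was measured as loss of carbachol-driven (EC80) IP1 accumulation in CHO cells carrying rat M1, using a homogeneous IP-One TR-FRET kit read at 620 and 665 nm.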

Test [15] deals with Pyruvate kinase (Leishmania mexicana) (UniProt Q27686). Description: qHTS Validation Assay for Inhibitors of Leishmania Mexicana Pyruvate Kinase (AID 945).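 Further: 0% = DMSO only neutral control wells.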 Put shortly: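 Purified LmPYK (E451W mutant, 0.2 nM) was incubated 1 h at room temperature with 0.5 mM PEP and 0.1 mM ADP in 50 mM imidazole pH 7.2, 50 mM KCl, 7 mM MgCl2; ATP formed was read by PKLight luminescence, normalized to DMSO wells.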
Sequence of Pyruvate kinase (Leishmania mexicana) (Q27686 2-499 E452W): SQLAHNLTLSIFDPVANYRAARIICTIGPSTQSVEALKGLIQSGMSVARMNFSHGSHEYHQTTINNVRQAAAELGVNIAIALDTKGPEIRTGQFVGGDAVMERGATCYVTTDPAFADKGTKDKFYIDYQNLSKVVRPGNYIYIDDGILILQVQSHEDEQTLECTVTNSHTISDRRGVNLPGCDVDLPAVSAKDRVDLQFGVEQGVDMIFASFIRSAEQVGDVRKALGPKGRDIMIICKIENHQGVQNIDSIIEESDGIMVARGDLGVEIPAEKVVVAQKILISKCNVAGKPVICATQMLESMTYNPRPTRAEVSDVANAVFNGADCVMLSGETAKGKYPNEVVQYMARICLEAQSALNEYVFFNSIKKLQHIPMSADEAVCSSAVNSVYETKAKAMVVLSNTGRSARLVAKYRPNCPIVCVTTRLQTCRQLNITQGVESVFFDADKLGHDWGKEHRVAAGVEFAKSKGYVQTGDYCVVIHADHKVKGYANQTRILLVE

The target of test [16] is Pyruvate kinase PKM (Homo sapiens) (UniProt P14618). The test is described as follows: qHTS Assay for Activators of Human Muscle Pyruvate Kinase (AID 954; active means well fitted curve in the direction sought with a large enough effect, not every such curve was filed as active;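 further: 0% = uninhibited enzyme and -100% = no enzyme or full thiadiazolimine inhibition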). Put shortly: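 Screening used highly purified human pyruvate kinase M2 under submaximal activity, with PEP at its Km and ADP below Km. After an hour at room temperature, ATP was read by luciferase luminescence.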
Sequence of Pyruvate kinase PKM (Homo sapiens) (P14618 whole entry, looked up): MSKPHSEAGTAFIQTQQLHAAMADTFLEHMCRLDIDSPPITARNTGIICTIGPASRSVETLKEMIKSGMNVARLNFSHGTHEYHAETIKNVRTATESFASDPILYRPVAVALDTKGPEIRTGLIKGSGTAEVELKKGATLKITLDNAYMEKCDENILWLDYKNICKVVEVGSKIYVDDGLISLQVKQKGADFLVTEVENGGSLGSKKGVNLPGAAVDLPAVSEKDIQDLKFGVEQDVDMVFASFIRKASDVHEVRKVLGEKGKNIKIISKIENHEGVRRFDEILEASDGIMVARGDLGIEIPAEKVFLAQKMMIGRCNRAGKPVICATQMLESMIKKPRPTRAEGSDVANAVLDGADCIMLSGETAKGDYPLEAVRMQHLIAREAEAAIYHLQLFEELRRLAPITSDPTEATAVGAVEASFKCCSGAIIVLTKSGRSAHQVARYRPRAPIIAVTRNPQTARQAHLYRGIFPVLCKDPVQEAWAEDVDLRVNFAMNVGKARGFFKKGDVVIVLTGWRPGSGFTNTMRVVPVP
For test [17], the target named is alpha-glucosidase (Oryza sativa, rice) (UniProt Q653V4). The test is described as follows: Counterscreen for Glucocerebrosidase Inhibitors: qHTS Assay for Rice alpha-Glucosidase at pH 5.0 (AID 997).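 Further: 0% = full activity with enzyme and -100% = basal without enzyme.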 The method in brief:
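Endpoint fluorogenic assay at pH 5.0: compounds (0.7 nM to 77 uM) titrated against 4 nM rice enzyme and 400 uM 4-MU-alpha-glucoside for 20 min at room temperature; NaOH/glycine stop, read ex 365/em 440 nm, Hill-fitted AC50.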

Test [18] in a line: qHTS Assay for Lipid Storage Modulators (AID 1519; calls by dose curve). The note with it: Drosophila S3 cells, BODIPY lipid droplet/cell ratio, laser cytometry, cells loaded with oleic acid; for activity change, negative = inhibition: at 57.5 µM (top of the series). The method in brief: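 Cells seeded at 5,000 per well were treated with compounds over a concentration series and loaded with oleic acid (400 uM, as added). Lipid droplet fluorescence (488 nm excitation, 500-530 nm channel) was read by laser-scanning cytometry and normalized to 20 uM Triacsin C.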

Test [19] has as its target DNA dC->dU-editing enzyme APOBEC-3G (Homo sapiens) (UniProt Q9HC16). The test is described as follows: qHTS for inhibitors of Vif-A3G interactions: Validation (AID 588379). Further: 0% is about no effect. Put shortly: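 Yellow fluorescence (Ex 488, Em 500-530) of Vif-coexpressing HeLa A3G-eYFP cells, scanned by Acumen cytometer, reports blocked A3G degradation. Cells plated at 700/well overnight at 37 deg C before compound addition, then a further overnight compound incubation at 37 deg C.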

Test [20] is described as follows: Counterscreen qHTS for small molecule stabilizers of the endoplasmic reticulum resident proteome: GLuc-NoTag assay (AID 1508627).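 Further: 0% = thapsigargin alone and -100% = DMSO vehicle control.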 Put shortly:
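Secreted GLuc lacking the SERCaMP modification is measured in SH-SY5Y cells exposed to compound for 19 h and then to thapsigargin (100 nM, 4 h) to deplete ER calcium; hits retested at 11 concentrations, up to 76.6 uM.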
(In general: Counterscreens check selectivity or assay interference.)

Test [21] in a line: Primary qHTS for small molecule stabilizers of the endoplasmic reticulum resident proteome: Secreted ER Calcium Modulated Protein (SERCaMP) assay (AID 1508630). Further: on the % scale 0 is the no-effect control and ±100 the full control effect. Put shortly:
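The SH-SY5Y reporter protocol was run at 3 concentrations up to 38.3 uM (primary) or 11 concentrations (follow-up): 16 h compound, 100 nM thapsigargin for 4 h, then extracellular luciferase luminescence.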

Test [22] addresses Cytochrome P450 1A2 (Homo sapiens) (UniProt P05177). The test is described as follows: p450-cyp1a2 (AID 410; calls by dose curve;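 further: -100% = full effect of reference inhibitor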). Put shortly: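 Read-out is luminescence from luciferin produced by CYP1A2 demethylation of Luciferin-ME (100uM, at Km). Detection reagent stopped the 60 min NADPH-dependent reaction; signals were normalized to 57 uM furafylline.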
A short description of test [23]: Stat Signaling Pathway (AID 446; active means well fitted curve in either direction with a large enough effect, not every such curve was filed as active). As to conditions: ME-180 (cervical carcinoma) SIE beta-lactamase reporter, IL-6 stimulated, 5 h; at 38 µM (top of the series). Put shortly: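 Overnight-plated ME-180 cells bearing a STAT Inducible Element beta-lactamase reporter; 5 h co-exposure to compound and 40 pM IL-6; values normalized to 300 pM IL-6 and 125 nM JAK inhibitor controls.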
Test [24] has as its target Cytochrome P450 2C9 (Homo sapiens) (UniProt P11712). Description: qHTS Assay for Inhibitors and Substrates of Cytochrome P450 2C9 (AID 883). Further: on the % scale 0 is the no-effect control and ±100 the full control effect; nearly all actives have a fitted effect of over 60% in size. Put shortly:
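Human CYP2C9 (10nM) hydroxylated Luciferin-H (100uM, at its KM) to luciferin in 25mM KPO4. Compound was preincubated 10 min at 37C, then NADPH regeneration started a 60 min reaction at 37C. Luminescence was read after detection reagent, normalized to 57uM sulphaphenazole.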

The nature of test [25]: Confirmation and Secondary Assay for Modulators of Hemoglobin Beta Chain Splicing at IVS2 654 locus (AID 910).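 Further: per-well total GFP intensity by laser scanning cytometry after 2-day treatment; % of control where 0% means no effect.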 Put shortly:
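HeLa cells stably carrying EGFP interrupted by mutant beta-globin IVS2-654 intron (CMV-driven) were treated with compound for 2 days at 37C; corrected splicing was scored as total peak GFP intensity per well (488 nm excitation, 500-520 nm emission).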

Test [26] can be described thus: Confirmation and Secondary Assay for Modulators of Hemoglobin Beta Chain Splicing at IVS2 705 locus (AID 930).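 Further: HeLa cells stably expressing the EGFP-705 splicing reporter; % of control where 0% means no effect.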 Put shortly:
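Restored EGFP fluorescence after 2-day compound exposure reports splicing correction in IVS2-705 EGFP reporter HeLa cells; positive control was 500 nM splice-blocking PNA oligo. Signal measured as well total peak GFP intensity (488 nm excitation).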

Test [27] concerns the target Alpha-galactosidase A (Homo sapiens) (UniProt P06280). The test is described as follows: Counterscreen for Glucocerebrosidase Inhibitors: qHTS Assay for Human alpha-Galactosidase at pH 4.5 (AID 992). Further: 0% is about no effect. Put shortly: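 Each compound is preincubated briefly with 2 nM enzyme before substrate addition (80 uM); plates then sit 20 min at ambient temperature, are quenched with 1M NaOH/1M glycine, and read fluorometrically.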

Where [28] appears, read: measured here: cell count channel max response.
Setting [29] is: measured here: lipid channel max response.

Inconclusive results are not listed. The source made the active and inactive calls. Unless noted, the call rests on the fitted dose curve; in most records, active means well fitted curve in the direction sought with a large enough effect; inconclusive means small, poorly fitted or top-dose-only effect, or another doubt; inactive means no such curve, though single readings can be large; an effect the other way counts as inactive or inconclusive.

Sequence of 3',5'-cyclic-AMP phosphodiesterase 4B (Homo sapiens) (Q07343 whole entry, looked up): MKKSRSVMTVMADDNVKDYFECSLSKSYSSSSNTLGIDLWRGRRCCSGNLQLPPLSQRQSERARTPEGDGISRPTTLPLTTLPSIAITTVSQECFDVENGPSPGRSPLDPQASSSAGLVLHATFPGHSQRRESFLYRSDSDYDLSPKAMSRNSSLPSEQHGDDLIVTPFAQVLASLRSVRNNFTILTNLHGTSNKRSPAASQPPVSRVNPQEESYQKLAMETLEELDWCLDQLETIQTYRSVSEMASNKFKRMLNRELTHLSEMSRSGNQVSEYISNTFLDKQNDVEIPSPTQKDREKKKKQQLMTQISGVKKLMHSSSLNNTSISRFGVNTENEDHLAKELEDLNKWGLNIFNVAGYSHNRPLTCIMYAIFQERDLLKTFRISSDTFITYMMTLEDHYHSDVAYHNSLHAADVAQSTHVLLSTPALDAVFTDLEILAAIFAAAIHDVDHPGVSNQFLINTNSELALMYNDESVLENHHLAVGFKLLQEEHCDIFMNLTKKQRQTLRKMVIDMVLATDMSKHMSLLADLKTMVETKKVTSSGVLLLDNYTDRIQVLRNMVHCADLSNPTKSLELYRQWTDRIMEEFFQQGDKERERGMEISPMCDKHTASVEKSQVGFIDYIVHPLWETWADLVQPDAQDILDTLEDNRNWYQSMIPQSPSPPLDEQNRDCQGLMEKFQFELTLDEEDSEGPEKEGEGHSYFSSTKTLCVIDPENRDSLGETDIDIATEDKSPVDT
Sequence of Glucocorticoid receptor (Homo sapiens) (P04150 whole entry, looked up, the tested form may be a part): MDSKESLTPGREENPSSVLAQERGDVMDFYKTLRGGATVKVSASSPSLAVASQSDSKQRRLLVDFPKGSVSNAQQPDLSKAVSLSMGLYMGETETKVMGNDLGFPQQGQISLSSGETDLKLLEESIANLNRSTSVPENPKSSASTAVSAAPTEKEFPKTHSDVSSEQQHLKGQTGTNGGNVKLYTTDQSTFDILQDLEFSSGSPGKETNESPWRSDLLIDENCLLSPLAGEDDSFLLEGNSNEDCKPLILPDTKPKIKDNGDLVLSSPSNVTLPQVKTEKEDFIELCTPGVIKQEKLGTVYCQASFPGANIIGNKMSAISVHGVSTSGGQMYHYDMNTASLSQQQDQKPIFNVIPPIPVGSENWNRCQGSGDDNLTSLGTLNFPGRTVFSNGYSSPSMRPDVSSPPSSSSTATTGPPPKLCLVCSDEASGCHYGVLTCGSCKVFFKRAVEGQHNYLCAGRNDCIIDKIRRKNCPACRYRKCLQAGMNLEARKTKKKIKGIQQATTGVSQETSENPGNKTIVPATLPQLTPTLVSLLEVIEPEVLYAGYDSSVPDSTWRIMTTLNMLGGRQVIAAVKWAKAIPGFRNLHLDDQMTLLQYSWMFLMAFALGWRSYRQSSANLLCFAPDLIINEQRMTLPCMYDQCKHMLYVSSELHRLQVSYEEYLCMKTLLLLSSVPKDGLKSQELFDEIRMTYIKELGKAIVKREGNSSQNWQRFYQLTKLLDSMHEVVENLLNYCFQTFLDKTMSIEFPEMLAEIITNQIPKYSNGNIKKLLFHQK
Sequence of Cytochrome P450 3A4 (Homo sapiens) (P08684 whole entry, looked up): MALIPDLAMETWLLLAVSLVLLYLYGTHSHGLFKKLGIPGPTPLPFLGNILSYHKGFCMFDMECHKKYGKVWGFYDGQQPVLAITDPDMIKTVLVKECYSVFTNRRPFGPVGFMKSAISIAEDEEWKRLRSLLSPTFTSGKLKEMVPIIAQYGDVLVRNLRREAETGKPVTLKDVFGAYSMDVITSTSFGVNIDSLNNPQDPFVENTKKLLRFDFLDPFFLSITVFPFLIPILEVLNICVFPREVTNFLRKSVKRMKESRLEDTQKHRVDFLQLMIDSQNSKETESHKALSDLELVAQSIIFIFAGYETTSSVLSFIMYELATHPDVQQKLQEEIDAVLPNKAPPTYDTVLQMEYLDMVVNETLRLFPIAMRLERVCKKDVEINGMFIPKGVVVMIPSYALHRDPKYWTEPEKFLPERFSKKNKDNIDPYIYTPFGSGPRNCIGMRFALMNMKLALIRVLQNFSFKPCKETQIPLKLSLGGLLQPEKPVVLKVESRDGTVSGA
Sequence of Cytochrome P450 1A2 (Homo sapiens) (P05177 whole entry, looked up): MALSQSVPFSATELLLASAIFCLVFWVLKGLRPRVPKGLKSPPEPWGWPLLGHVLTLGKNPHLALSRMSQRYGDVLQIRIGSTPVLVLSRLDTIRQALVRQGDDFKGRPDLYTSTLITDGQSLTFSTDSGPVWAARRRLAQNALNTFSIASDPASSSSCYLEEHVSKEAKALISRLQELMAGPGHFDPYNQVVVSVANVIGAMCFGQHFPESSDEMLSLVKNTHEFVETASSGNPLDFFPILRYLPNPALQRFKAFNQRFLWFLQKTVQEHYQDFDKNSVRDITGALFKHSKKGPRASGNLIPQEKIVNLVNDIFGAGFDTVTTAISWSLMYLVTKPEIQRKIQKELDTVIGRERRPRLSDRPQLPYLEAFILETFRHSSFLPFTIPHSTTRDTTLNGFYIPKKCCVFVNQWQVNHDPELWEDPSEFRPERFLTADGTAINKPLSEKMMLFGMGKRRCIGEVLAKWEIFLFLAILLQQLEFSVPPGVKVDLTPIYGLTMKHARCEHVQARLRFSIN
Sequence of Muscarinic acetylcholine receptor M1 (Rattus norvegicus) (P08482 whole entry, looked up): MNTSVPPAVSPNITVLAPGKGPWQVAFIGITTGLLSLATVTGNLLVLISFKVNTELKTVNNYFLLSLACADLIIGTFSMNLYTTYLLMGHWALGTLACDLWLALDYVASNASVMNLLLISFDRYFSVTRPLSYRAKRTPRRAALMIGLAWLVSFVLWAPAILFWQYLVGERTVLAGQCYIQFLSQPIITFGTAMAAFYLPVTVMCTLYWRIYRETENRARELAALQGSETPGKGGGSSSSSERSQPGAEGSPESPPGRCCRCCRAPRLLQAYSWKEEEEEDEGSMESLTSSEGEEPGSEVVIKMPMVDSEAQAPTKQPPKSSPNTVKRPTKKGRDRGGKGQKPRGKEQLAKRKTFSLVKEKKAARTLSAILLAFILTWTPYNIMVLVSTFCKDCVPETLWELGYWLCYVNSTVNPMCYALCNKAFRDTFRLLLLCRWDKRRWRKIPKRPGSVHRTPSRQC
Sequence of Cytochrome P450 2D6 (Homo sapiens) (P10635 whole entry, looked up): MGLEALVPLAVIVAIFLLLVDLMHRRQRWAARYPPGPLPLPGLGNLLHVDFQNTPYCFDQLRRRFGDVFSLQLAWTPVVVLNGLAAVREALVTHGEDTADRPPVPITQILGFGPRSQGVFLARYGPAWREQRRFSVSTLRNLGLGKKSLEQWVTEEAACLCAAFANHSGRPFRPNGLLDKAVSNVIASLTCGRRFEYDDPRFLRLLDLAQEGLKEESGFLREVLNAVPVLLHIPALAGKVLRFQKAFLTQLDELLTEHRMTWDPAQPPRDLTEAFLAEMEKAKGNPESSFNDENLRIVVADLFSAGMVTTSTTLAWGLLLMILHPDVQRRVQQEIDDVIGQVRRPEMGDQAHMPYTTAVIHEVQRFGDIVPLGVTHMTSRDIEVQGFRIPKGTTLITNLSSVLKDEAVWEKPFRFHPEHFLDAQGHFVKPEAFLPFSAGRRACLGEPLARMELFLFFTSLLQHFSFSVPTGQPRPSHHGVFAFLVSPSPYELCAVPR
Sequence of DNA dC->dU-editing enzyme APOBEC-3G (Homo sapiens) (Q9HC16 whole entry, looked up): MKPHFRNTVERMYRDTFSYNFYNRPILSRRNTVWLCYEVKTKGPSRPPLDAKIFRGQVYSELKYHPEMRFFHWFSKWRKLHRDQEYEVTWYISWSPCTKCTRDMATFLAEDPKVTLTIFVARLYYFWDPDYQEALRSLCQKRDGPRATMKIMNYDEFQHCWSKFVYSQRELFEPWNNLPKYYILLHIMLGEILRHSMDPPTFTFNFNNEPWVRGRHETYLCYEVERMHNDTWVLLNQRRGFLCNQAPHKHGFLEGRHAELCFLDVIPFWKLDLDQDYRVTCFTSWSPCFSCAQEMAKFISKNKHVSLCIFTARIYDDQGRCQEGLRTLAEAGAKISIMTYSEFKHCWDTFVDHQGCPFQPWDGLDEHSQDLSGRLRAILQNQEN

For `COc1cccc(CCc2ccccc2OCC[C@@H]2C[C@@H](O)CN2C)c1`, the Potency in test [1] is 3.16 µM (active); in [4], 15.8 µM (active). Moreover, the Potency entry in test [2] and in [3] was “inactive” in each case.

With `C[C@]12CC3CC(N)(C1)C[C@@](C)(C3)C2`, the activity change, negative = inhibition in test [5] was 19.1% (inactive); in test [6], -5.02% (inactive); in test [18], -0.0594% (inactive). Besides, the Potency in [7] is > 46 µM (inactive); in [8], > 46 µM (inactive); in [11], 0.316 µM (active). Moreover, the Potency entry in test [9], in [10], in test [12], in [13], in [14] and in test [15] was “inactive” in each case. Also, the Potency result in test [19], in [3] and in test [20] was “inactive” in each case. Further, the outcome in test [16] and in test [17] was inactive. For the same molecule, the max response in test [18] (setting [28]) is -24.5%; in [18] (setting [29]), -26.5%; in test [4] it was -0.737% (inactive).

`CCCCCCCCCCCCCCCC(=O)OC(CO)CO`: the Potency result in test [1], in test [3] and in test [20] was “inactive” in each case.

`COc1ccc(/C=C/C(=O)CC(=O)/C=C/c2cccc(O)c2OC)cc1O`: the Potency result in [3] and in test [21] was “inactive” in each case.

Regarding `CC1=C(/C=C/C(C)=C\C=C\C(C)=C\C(=O)O)C(C)(C)CCC1`, the Potency result in test [3] and in [21] was “inactive” in each case.

Take `Oc1cc2c(cc1O)[C@H](c1ccccc1)CNCC2`: the activity change, negative = inhibition in [5] was -11.5% (inactive); in [6] it was -1.81% (inactive); in test [18] it was -0.123% (inactive). Further, the Potency entry in test [22], in test [10], in [24], in test [2], in test [15] and in [3] was “inactive” each time. Besides, the Potency entry in test [20] was “inactive”. The activity, negative = inhibition in [23] is 0.446% (inactive). The Potency in [7] and in [8] was > 46 µM (inactive) in each case. For the same molecule, the call in test [25], in test [26], in test [16], in test [27] and in test [17] was inactive. The max response is 4.46% in [18] (setting [28]) and 3.98% in test [18] (setting [29]).
